About 83,000 compounds went through this panel and 20% of them were active in at least one assay; those are over-represented in the sample as a whole.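 Results are percent growth after 48 hours of single-concentration exposure. 100 means growth as in untreated cells, lower positive values show inhibition; negative values down to -100 show cell death.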 A number with no mark means an inactive call. Calls of active or inactive are those of the source. The calls were made as follows: active = growth percent below 10; inactive = the rest.
How the values were obtained:
Assay in all cases: NCI-60 one-dose screen, 48 h (100 = growth as untreated, 0 = no growth, -100 = all killed)
NCI-H23 lung = settings: 10 µM unless noted
NCI-H226 lung = settings: 10 µM unless noted
NCI-H322M lung = settings: 10 µM unless noted
NCI-H460 lung = settings: 10 µM unless noted
HOP-92 NSCLC = settings: 10 µM
NCI-H522 lung = settings: 10 µM
A549/ATCC NSCLC = settings: 10 µM unless noted
786-0 renal = settings: 10 µM unless noted
DU-145 prostate = settings: 10 µM unless noted
K-562 leukemia = settings: 10 µM unless noted
MALME-3M melanoma = settings: 10 µM unless noted
MDA-MB-231 breast = settings: 10 µM unless noted
RXF 393 renal = settings: 10 µM unless noted
SF-268 CNS = settings: 10 µM unless noted
SF-295 CNS = settings: 10 µM unless noted
SF-539 CNS = settings: 10 µM unless noted
UACC-257 melanoma = settings: 10 µM unless noted
M14 melanoma = settings: 10 µM unless noted
COLO 205 colon = settings: 10 µM unless noted

| SMILES | growth (NCI-H23 lung) | growth (NCI-H226 lung) | growth (NCI-H322M lung) | growth (NCI-H460 lung) | growth (HOP-92 NSCLC) | growth (NCI-H522 lung) | growth (A549/ATCC NSCLC) | growth (786-0 renal) | growth (DU-145 prostate) | growth (K-562 leukemia) | growth (MALME-3M melanoma) | growth (MDA-MB-231 breast) | growth (RXF 393 renal) | growth (SF-268 CNS) | growth (SF-295 CNS) | growth (SF-539 CNS) | growth (UACC-257 melanoma) | growth (M14 melanoma) | growth (COLO 205 colon) [%] |
| --- | --- | --- | --- | --- | --- | --- | --- | --- | --- | --- | --- | --- | --- | --- | --- | --- | --- | --- | --- |
| COc1cc(OC)cc(-c2ccc(-c3ccc(C(=N)N)cc3)s2)c1 | -77.5% (active) | -67.5% (active) | -89.3% (active) | -88.5% (active) | -80.6% (active) | -58.2% (active) | -41.5% (active) | -60.2% (active) | -90.6% (active) | -39.8% (active) | -80.7% (active) | -77% (active) | -94.3% (active) | -72.2% (active) | -88.4% (active) | -88.7% (active) | -58% (active) | -90.5% (active) |  |
| CCCCCc1ccnc(CC(=O)c2ccc(OC)cc2)c1 | 93.8% | 88.6% | 104% | 95.2% | 69.5% | 66.6% |  | 98.9% | 105% | 68.1% | 90.3% | 98% | 106% | 98.7% | 97.4% | 97.2% | 90.9% | 99.2% | 87.3 |
| CC1(C)Oc2cc3oc(=O)ccc3cc2C[C@@H]1OCCOS(=O)(=O)c1ccc(C#N)cc1 | 91.8% | 87.8% | 105% | 93% | 91.4% | 77.8% | 92.5% | 100% | 103% |  | 93.6% | 94.5% |  | 89.2% | 87.7% | 96.6% | 84.2% |  |  |
